Data as given in PubChem BioAssay.
The source made the active and inactive calls.

How the values were obtained:
[1] = test system: Plasmodium falciparum Sir2 (PF13_0152, Sir2A); test: Plasmodium falciparum Sir2A binding compounds – biochemical, small-molecule microarray, 635 nm fluorescence, primary screen (AID 1098); settings: fluorescence 635 nm, higher = more signal;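 further: score merges spot fluorescence intensity with its signal-to-noise ratio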
[2] = probe aDKK1 binding to arrayed compounds – biochemical, biotinylated probe, 635/667 nm fluorescence, primary screen (AID 1099); settings: small-molecule microarray, higher = more signal;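 further: score merges 667nm spot fluorescence with signal to noise across triplicate slides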
[3] = probe aCHRDL2 binding to arrayed compounds – biochemical, biotinylated probe, 635/667 nm fluorescence, primary screen (AID 1100); settings: small-molecule microarray, higher = more signal
[4] = change in splice reporter luminescence, either direction, cell-based, HEK293, spliceosome inhibition project, primary screen (AID 1101); settings: HEK293 splicing luciferase reporter, 24 h, higher = more signal, called active from +8 up or from −8 down;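 further: HEK293 cells carrying a splicing-competent luciferase reporter gene; test concentration not given here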
[5] = target: Fibroblast growth factor 10 (Homo sapiens) (UniProt O15520); test: compounds binding fibroblast growth factor 10 – biochemical, small-molecule microarray, 635 nm fluorescence, primary screen (AID 1102); settings: FGF10 binding, fluorescence 635 nm, higher = more signal
Chain of Fibroblast growth factor 10 (Homo sapiens) (O15520 whole entry, looked up): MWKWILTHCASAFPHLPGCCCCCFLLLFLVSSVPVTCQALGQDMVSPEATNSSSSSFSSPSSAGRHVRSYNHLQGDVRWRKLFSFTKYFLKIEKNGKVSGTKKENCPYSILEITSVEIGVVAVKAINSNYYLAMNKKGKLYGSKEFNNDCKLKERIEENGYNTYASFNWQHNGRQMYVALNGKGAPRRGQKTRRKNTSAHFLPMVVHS

[6] = test system: glycogen synthase kinase-3 (GSK3A per assay name; protocol says GSK3B); test: compounds binding glycogen synthase kinase-3 – biochemical, small-molecule microarray, 635 nm fluorescence, GSK3A, primary screen (AID 1103); settings: fluorescence 635 nm, higher = more signal; further: the record names both GSK3A and GSK3B
[7] = target: Epidermal growth factor receptor (Homo sapiens) (UniProt P00533); test: compounds binding epidermal growth factor receptor – biochemical, small-molecule microarray, 635 nm fluorescence, primary screen (AID 1104); settings: EGFR binding, higher = more signal;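 further: score merges 667 nm emission intensity with spot signal to noise over triplicate slides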
Chain of Epidermal growth factor receptor (Homo sapiens) (P00533 whole entry, looked up): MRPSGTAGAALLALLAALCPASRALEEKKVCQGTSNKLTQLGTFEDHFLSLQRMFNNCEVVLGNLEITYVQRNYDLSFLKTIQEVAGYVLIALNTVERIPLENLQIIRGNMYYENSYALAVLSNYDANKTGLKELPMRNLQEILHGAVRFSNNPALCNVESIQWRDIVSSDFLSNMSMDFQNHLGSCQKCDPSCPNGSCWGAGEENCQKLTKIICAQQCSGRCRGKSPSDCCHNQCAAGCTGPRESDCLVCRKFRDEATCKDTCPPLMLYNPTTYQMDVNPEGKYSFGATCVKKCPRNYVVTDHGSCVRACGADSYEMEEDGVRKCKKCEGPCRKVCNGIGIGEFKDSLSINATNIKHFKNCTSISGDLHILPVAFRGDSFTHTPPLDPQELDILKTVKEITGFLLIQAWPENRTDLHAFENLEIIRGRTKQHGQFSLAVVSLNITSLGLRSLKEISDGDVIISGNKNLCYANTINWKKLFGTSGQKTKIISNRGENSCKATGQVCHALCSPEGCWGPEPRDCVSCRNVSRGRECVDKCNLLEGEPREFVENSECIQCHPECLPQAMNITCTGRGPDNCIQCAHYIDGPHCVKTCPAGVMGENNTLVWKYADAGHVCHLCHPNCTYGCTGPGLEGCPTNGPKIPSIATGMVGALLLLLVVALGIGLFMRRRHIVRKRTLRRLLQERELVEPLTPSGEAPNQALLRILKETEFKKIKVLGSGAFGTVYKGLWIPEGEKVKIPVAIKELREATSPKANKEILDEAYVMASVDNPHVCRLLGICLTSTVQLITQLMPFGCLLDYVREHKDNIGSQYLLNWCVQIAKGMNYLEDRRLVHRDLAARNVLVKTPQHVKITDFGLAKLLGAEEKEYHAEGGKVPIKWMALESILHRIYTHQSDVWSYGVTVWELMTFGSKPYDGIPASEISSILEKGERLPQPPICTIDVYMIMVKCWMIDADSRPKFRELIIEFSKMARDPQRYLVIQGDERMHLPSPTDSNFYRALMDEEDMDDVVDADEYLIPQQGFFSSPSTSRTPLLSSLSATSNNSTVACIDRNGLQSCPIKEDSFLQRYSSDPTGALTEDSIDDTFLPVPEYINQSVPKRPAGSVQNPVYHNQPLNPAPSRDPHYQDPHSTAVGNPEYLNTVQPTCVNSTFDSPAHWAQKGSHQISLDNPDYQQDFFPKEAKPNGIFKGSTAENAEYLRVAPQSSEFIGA

[8] = target: Follistatin-related protein 3 (Homo sapiens) (UniProt O95633); test: compounds binding follistatin-related protein 3 – biochemical, small-molecule microarray, 635 nm fluorescence, primary screen (AID 1105); settings: FSTL3 binding, higher = more signal;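 further: score merges emission near 667 nm and signal to noise per printed spot across three slides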
Chain of Follistatin-related protein 3 (Homo sapiens) (O95633 whole entry, looked up): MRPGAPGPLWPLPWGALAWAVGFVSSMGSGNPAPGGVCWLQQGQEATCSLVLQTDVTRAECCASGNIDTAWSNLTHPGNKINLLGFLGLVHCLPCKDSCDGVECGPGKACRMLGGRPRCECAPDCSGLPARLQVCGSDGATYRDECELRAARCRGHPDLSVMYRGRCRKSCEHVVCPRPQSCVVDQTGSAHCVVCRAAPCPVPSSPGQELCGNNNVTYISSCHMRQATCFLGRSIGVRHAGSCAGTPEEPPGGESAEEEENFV

[9] = target: Dickkopf-related protein 1 (Homo sapiens) (UniProt O94907); test: small molecules binding DKK1 protein – biochemical, small-molecule microarray, 635 nm fluorescence scan, primary screen (AID 1106); settings: higher = more signal;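 further: score merges emission near 667 nm with signal to noise over three replicate slides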
Chain of Dickkopf-related protein 1 (Homo sapiens) (O94907 whole entry, looked up): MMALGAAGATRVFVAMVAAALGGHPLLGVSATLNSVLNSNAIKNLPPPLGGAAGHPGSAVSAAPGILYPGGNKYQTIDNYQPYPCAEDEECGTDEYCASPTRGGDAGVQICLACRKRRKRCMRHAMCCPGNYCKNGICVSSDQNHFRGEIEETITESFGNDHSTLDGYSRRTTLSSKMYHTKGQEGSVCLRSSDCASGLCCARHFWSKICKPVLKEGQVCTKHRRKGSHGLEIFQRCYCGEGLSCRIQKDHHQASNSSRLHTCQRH

[10] = test system: Inhibin beta A chain (activin A); test: small molecules binding activin A – biochemical, small-molecule microarray, 635 nm fluorescence scan, primary screen (AID 1107); settings: INHBA, higher = more signal;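 further: mouse activin A protein probed at 4.33 µg/mL on printed slides; score merges bound-protein fluorescence near 667 nm with spot signal-to-noise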
[11] = test system: Human papillomavirus type 1a protein E7 (residues 44-93); test: small molecules binding HPV E7 44-93 – biochemical, small-molecule microarray, residues 44-93, 635 nm fluorescence, primary screen (AID 1108); settings: fluorescence 635 nm, higher = more signal;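 further: E7 fragment applied at 1 µg/mL in TBST for 1 h at 4 C; score combines spot fluorescence with its signal to noise ratio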
[12] = hepatitis C replication reporter changes, two-sided – Huh7 cells, luciferase reporter, HCV replication inhibitor project, primary screen (AID 1109); settings: Huh7 HCV replicon luciferase reporter, 48 h; higher = more signal;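 further: huh7 hepatoma cells harbouring a luciferase neomycin HCV replicon reporter; luciferase luminescence as measure of HCV replicon replication; test concentration not given here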
[13] = target: Left-right determination factor 2 (Homo sapiens) (UniProt O00292); test: small molecules binding LEFTY2 protein – biochemical, small-molecule microarray, 635 nm fluorescence scan, primary screen (AID 1110); settings: higher = more signal
Chain of Left-right determination factor 2 (Homo sapiens) (O00292 whole entry, looked up): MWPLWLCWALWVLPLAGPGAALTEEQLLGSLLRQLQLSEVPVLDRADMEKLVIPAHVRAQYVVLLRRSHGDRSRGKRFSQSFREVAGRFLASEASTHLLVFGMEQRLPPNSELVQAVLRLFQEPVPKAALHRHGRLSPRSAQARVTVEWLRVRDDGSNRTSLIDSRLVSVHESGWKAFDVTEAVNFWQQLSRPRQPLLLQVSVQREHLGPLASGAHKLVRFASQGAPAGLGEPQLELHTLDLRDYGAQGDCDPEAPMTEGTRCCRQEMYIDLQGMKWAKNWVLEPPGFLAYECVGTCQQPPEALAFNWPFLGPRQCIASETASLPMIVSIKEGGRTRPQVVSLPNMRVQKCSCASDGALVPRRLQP

[14] = target: Calmodulin-1 (Homo sapiens) (UniProt P0DP23); test: small molecules binding calmodulin-1 with EGTA – biochemical, small-molecule microarray, Cy5-labelled CALM1, profiling panel (AID 1111); settings: Cy5-CALM1 binding fluorescence, higher = more signal;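 further: labelled calmodulin applied in Tris saline Tween buffer holding calcium plus EGTA and DTT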
[15] = target: Calmodulin-1 (Homo sapiens) (UniProt P0DP23); test: small molecules binding Ca-loaded calmodulin-1 – biochemical, small-molecule microarray, Cy5-labelled CALM1, plus calcium, artefact control for SMM control-protein annotation, profiling panel (AID 1112); settings: Cy5-CALM1 binding fluorescence, higher = more signal;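 further: score merges spot fluorescence with signal to noise from triplicate slides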
[16] = probe aWnt5a binding to arrayed compounds – biochemical, biotinylated probe, 635/667 nm fluorescence, primary screen (AID 1113); settings: small-molecule microarray, higher = more signal;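 further: score merges 667 nm fluorescence intensity with signal-to-noise per printed feature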
[17] = probe aShh binding to arrayed compounds – biochemical, biotinylated probe, 635/667 nm fluorescence, primary screen (AID 1114); settings: small-molecule microarray, higher = more signal;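 further: probe is biotin-labelled aShh protein from a stem cell growth factor screen; measures binding of labelled protein to compounds printed on the slide; score merges feature fluorescence at 667 nm with signal-to-noise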
[18] = probe aNog binding to arrayed compounds – biochemical, biotinylated probe, 635/667 nm fluorescence, primary screen (AID 1115); settings: small-molecule microarray, higher = more signal;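 further: probe is biotinylated aNog protein used at 0.15 µg/mL for 1 h at 4 C; z-score combines 667 nm fluorescence of each spot with its signal to noise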
[19] = target: Torsin-1A-interacting protein 1 (Homo sapiens) (UniProt Q5JTV8); test: compound microarray binding of lysate hLAP1 – cell lysate, small-molecule microarray, COS7 lysate, 635/667 nm fluorescence, primary screen (AID 1116); settings: 635 nm fluorescence, higher = more signal
Chain of Torsin-1A-interacting protein 1 (Homo sapiens) (Q5JTV8 whole entry, looked up): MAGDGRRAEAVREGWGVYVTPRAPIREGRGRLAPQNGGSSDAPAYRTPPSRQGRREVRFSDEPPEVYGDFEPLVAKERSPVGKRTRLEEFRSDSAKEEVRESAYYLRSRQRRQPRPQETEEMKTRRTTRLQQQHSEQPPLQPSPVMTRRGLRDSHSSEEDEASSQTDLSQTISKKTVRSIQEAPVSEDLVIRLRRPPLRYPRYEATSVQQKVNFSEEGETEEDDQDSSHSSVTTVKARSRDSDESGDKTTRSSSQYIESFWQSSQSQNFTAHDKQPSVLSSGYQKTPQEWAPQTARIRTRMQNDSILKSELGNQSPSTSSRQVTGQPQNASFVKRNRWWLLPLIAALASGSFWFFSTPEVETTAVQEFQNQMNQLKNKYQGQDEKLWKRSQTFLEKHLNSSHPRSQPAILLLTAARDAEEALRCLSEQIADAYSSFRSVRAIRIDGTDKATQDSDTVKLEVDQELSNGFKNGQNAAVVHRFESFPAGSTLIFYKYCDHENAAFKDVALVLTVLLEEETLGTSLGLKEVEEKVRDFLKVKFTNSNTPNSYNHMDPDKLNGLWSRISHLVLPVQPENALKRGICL

[20] = target: Alpha-bungarotoxin (Bungarus multicinctus) (UniProt P60615); test: compounds binding labelled alpha-BTX control protein – biochemical, small-molecule microarray, Alexa647 label, 635/667 nm fluorescence, artefact control for SMM control protein annotation, profiling panel (AID 1117); settings: alpha-BTX-A647 binding fluorescence, higher = more signal
Chain of Alpha-bungarotoxin (Bungarus multicinctus) (P60615 whole entry, looked up): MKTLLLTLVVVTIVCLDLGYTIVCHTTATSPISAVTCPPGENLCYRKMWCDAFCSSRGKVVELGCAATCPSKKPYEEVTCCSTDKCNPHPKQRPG

SMILES | composite z-score [1] | composite z-score [2] | composite z-score [3] | z-score [4] | composite z-score [5] | composite z-score [6] | composite z-score [7] | composite z-score [8] | composite z-score [9] | composite z-score [10] | composite z-score [11] | z-score [12] | composite z-score [13] | composite z-score [14] | composite z-score [15] | composite z-score [16] | composite z-score [17] | composite z-score [18] | composite z-score [19] | composite z-score [20]
CCN(CC)c1ccc(N2CC=CC34O[C@@H]5/C=C\CCC(C)OC(=O)C5[C@H]3C(=O)N(CCCO)[C@@H]4C2=O)cc1 (stereo not given in full) | 1.44 | -0.137 | 0.325 | 0.122 (inactive) | -0.221 | -0.615 | -1.02 | -0.777 | -0.492 | 1.01 | -0.0672 | -0.527 | -0.434 | -0.671 | -0.431 | -0.128 | 0.0469 | -0.216 | 0.581 | -0.625
CO[C@H]1COC(=O)[C@@H]2CCCN2C(=O)[C@@H](C)COC(=O)CC=C[C@@H]1C | 0.474 | -0.342 | -0.919 | 0.00841 (inactive) | 0.618 | 1.05 | 1.15 | 1.11 | 1.1 | -0.24 | -1.03 | -0.496 | 1.2 | 0.212 | -0.823 | -0.13 | -0.0793 | -0.0209 | 0.626 | -1.16
COc1cccc([C@H]2Oc3ccc(OC)cc3C(=NOC(C)CN3CCCc4nc(C)c(C)cc43)[C@@H]2O)c1 (stereo not given in full) | -0.403 | -0.207 | -0.335 | -0.467 (inactive) | 0.474 | 0.827 | 0.746 | 0.0288 | 0.492 | -0.109 | -0.508 | -1.12 | 0.37 | -0.789 | -0.582 | -0.0286 | 0.151 | -0.135 | 0.74 | -0.618
O=C1O[C@@H](c2ccccc2)[C@@H](c2ccccc2)N2[C@@H](c3ccc(OCCO)cc3)[C@]3(C(=O)Nc4ccc(C#CCCO)cc43)[C@@H](C(=O)N3CCCCCCC3)[C@H]12 | 1.85 | 2.25 | 1.13 | -0.277 (inactive) | 1.22 | 1.32 | 0.744 | 1.55 | 1.78 | 1.71 | -0.516 | -0.777 | 1.07 | 2.62 | 1.06 | 0.935 | 2.18 | 2.81 | 4.07 | 2.78
CCOC(=O)NN=C1C[C@@H](O)[C@@H](O)[C@@H]2[C@@H]3C(=O)N(CC)C(=O)[C@@H]3CC[C@@H]12 | 0.163 | -0.407 | -0.263 | 0.379 (inactive) | 0.664 | 0.434 | 0.684 | 0.518 | 0.14 | -0.232 | 0.788 | -0.161 | 0.651 | -0.21 | -0.264 | -0.118 | -0.0977 | -0.213 | 0.197 | 0.595
CS(=O)(=O)CCOC(=O)C1=CC(CCCO)=CC(c2cccs2)N(Cc2cccc(OC(F)(F)F)c2)C=C1C(=O)OCCS(C)(=O)=O (stereo not given) | 0.811 | 0.674 | 0.742 | 0.538 (inactive) | 0.739 | 0.873 | -0.37 | 0.14 | -0.06 | 0.915 | 0.729 | -2.77 | -0.224 | 2.31 | 1.36 | 0.055 | 0.261 | -0.0554 | 1.88 | 1.6
CCOC(=O)C1=CC[C@H]2C(=O)N(CC)C(=O)[C@@H]12 | 0.762 | -0.146 | -0.242 | -0.253 (inactive) | 1.07 | 0.947 | 0.0746 | 0.933 | 0.0851 | 0.666 | 1.19 | -2.13 | 0.444 | -0.322 | -0.485 | -0.0236 | 0.329 | -0.0184 | 0.184 | 0.431
O=C1[C@H]2[C@H]3[C@H](O)[C@H](O)CC(=NOC[C@@H](O)COCc4ccco4)[C@H]3CC[C@H]2C(=O)N1Cc1ccc2c(c1)OCO2 | 0.285 | 0.534 | -1.5 | 0.204 (inactive) | 0.11 | 1.28 | 0.986 | 0.83 | 1.39 | 0.0751 | -0.532 | -0.385 | 1.37 | -1.37 | -2.03 | -0.119 | -0.349 | -0.278 | 0.13 | -0.147
CCOc1ccc(N2C(=O)/C(=C/C=C/c3ccccc3OC)S(=O)(=O)C2c2cccc([N+](=O)[O-])c2)cc1 (stereo not given) | -0.379 | 0.0757 | 0.42 | 1.04 (inactive) | 0.226 | 0.342 | 0.549 | 0.393 | 0.218 | 0.61 | -0.432 | -2.17 | 0.49 | 1.27 | 0.545 | 0.0017 | -0.2 | 0.0373 | 0.351 | 0.321
CC1(C)OCC(C(O)C2=CCCCC2=O)CO1 (stereo not given) | 1.04 | -0.137 | -0.704 | 0.733 (inactive) | 0.694 | 0.999 | 0.625 | 0.859 | 0.717 | 1.6 | 0.198 | -0.751 | 1.07 | 0.465 | -0.927 | 0.0244 | -0.276 | -0.158 | 0.5 | 1.16
O=C1[C@H]2[C@H]3[C@H](O)[C@H](O)CC(=NOCc4ccccc4)[C@@H]3CC[C@H]2C(=O)N1Cc1ccccc1 | -0.935 | -0.206 | -0.571 | -0.491 (inactive) | 0.43 | 0.75 | 0.453 | 0.58 | 0.544 | -0.359 | 0.813 | 0.427 | 0.509 | 0.675 | -0.374 | -0.197 | 0.214 | 0.144 | 0.102 | 0.159
CCOC(=O)C[C@H]1[C@H](OC(=O)c2ccc(C(=O)c3ccccc3)cc2)[C@@H](NC(=O)c2ccc(-c3ccccc3)cc2)c2cc(OCCCO)ccc2N1C(=O)c1ccc2ccccc2n1 | 1.02 | -0.301 | -0.432 | -0.784 (inactive) | 1.29 | 0.838 | 0.519 | 0.775 | 0.606 | 0.23 | 1.07 | -0.91 | 0.757 | -0.299 | -0.766 | 0.0835 | -0.317 | -0.621 | 0.249 | 0.774
